40 molecules from PubChem BioAssay (Tox21) can be followed below.

Molecules are shown by their SMILES. “And” between values parts separate entries of the source, which are not always exact repeats. Equal values may be shown once. Records with an inconclusive call do not appear. Entries that show only a call come without a potency. Where a structure was tested more than once in an assay, its records may differ in their call. The source made the active and inactive calls. Calls follow the shape of the dose curve; as a rule, active = well fitted cell-killing curve with a large enough effect in the repeat runs; inconclusive = weak or mixed curves; inactive = no such curve, though single readings can be large or run the other way.
Potency is read from the fitted curve at half-maximal effect.

This assay can be described thus: qHTS assay for identifying genotoxic compounds that show differential cytotoxicity against isogenic chicken DT40 cell lines with known DNA damage response pathways - Rad54/Ku70 mutant cell line (AID 743015). Also: nearly all actives have a fitted effect of over 60% in size. To be noted: DT40 Rad54/Ku70 mutant viability, CellTiter-Glo, 40 h; series mostly up to 66.8 µM; activity change, negative = cytotoxicity: at the top concentration. From the text: National Center for Advancing Translational Sciences [NCATS]
NIH Chemical Genomics Center [NCGC]
U.S. Environmental Protection Agency [EPA]
National Institutes of Environmental Health Sciences [NIEHS]
National Toxicology Program [NTP]
U.S. Food and Drug Administration [FDA]
DNA repair pathways play a critical role in cellular homeostasis by repairing DNA damage induced by endogenous processes and xenobiotics. Isogenic chicken DT40 cell lines deficient in different DNA repair pathways can be used to identify genotoxic compounds and aid in characterizing the nature of the DNA damage induced. Two DNA repair-deficient cell lines with disrupted genes, Rad54/Ku70 or Rev3, were used to screen the Tox21 10K compound library. Possible genotoxicity was based on the presence of a significant increase in cytotoxicity in one or more of the DNA repair-deficient cell lines compared to that observed in the parental DNA repair-proficient cell line. CellTiter Glo viability assay (Promega, Madison, WI) was used to measure cell viability in these cells after compound treatment. This assay includes the data from the Rad54/Ku70 mutant cell line.
Tox21 Assay Protocol Summary:
300 DT40 mutant cells in 5 uL/well were dispensed into white, solid-bottom 1536-well plates using a Multidrop Combi (ThermoFisher Scientific, Waltham, MA) dispenser. After the assay plates were incubated at 37 C/5% CO2 for approximately 0.5 hour, 23 nL of compounds dissolved in DMSO, positive controls or DMSO only was transferred into the assay plate by a pintool work station (Kalypsys, San Diego, CA). The assay plates were incubated at 37 C/5% CO2 for 40 hours. After 5 uL per well of CellTiter-Glo reagent was added into each well of the assay plates, the plates were incubated for 30 min at room temperature and the luminescence intensity of the plates was measured using a ViewLux (PerkinElmer, Shelton, CT) plate reader.
In general terms: qHTS replaces the single test concentration by a dilution series.
On to `OCC#CCO`, for which the Potency result was “inactive and 48.6 µM (active)”. Still for that read-out and setting: as for `O=C(Cl)c1c(Cl)c(Cl)c(C(=O)Cl)c(Cl)c1Cl`, the entry is “inactive”; as for `OCC1CCCO1` (stereo not given), “inactive”; as for `CCCCNC(N)=O`, “inactive”. Same read-out and setting: the entry for `CC(C)(CO)COC(=O)C(C)(C)CO` is “inactive”; for `CC1CC(OC(=O)c2ccccc2O)CC(C)(C)C1` (stereo not given) it is “inactive”. The same measure, in the same setting: as for `C=C(C)C(=O)OCCC[Si](OC)(OC)OC`, the entry is “inactive”; as for `CC1(C)CC(N=C=O)CC(C)(CN=C=O)C1` (stereo not given), “inactive”; as for `OC[C@@H](O)[C@@H](O)[C@H](O)[C@@H](O)CO`, “inactive”. In the case of `C=C(C)C(=O)OCCCCCC`, the Potency entry was “inactive”. Regarding `O=S(=O)(Oc1ccc(Cl)cc1Cl)c1ccccc1`, the “activity change, negative = cytotoxicity” value is -16.3% (inactive). Regarding `O=[N+]([O-])C(CO)(CO)CO`, the Potency result was “inactive and 68.6 µM (active)”.

For the molecule `O=C(O)c1ccc([N+](=O)[O-])cc1`, the Potency result is “inactive”.

With `NCCc1ccc(O)c(O)c1`, the Potency is 19.4 µM (active).

For the molecule `COC(=O)c1ccc(C(=O)OC)cc1`, the Potency result is “inactive”. On to `O=c1c(-c2ccc(O)cc2)coc2cc(O)ccc12`, for which the “activity change, negative = cytotoxicity” value is -1.41% (inactive). Turning to `Cc1cc(NS(=O)(=O)c2ccc(N)cc2)no1`, the Potency entry was “inactive”. The same measure, in the same setting: as for `O=[N+]([O-])c1cccc(Cl)c1`, the entry is “inactive”; as for `CC(=O)Nc1ccc(C(=O)O)cc1`, “inactive”; as for `Nc1nc2ncc(CNc3ccc(C(=O)N[C@@H](CCC(=O)O)C(=O)O)cc3)nc2c(=O)[nH]1`, “inactive”.

Consider `CC1=C(/C=C/C(C)=C/C=C/C(C)=C/CO)C(C)(C)CCC1`, for which the Potency is 43.8 µM (active) and 25.7 µM (active).

Turning to `OCCOCCOCCOCCO`, the Potency entry is “inactive”.

Consider `CC(C)n1c(/C=C/[C@@H](O)C[C@@H](O)CC(=O)O)c(-c2ccc(F)cc2)c2ccccc21`, for which the Potency was 3.35 µM (active) and 8.63 µM (active). Still for that read-out and setting: the entry for `CCC(=O)O` is “inactive”.

Take `CCCCC/C=C\C/C=C\CCCCCCCC(=O)OC`: the Potency is 21.7 µM (active). The same measure, in the same setting: the entry for `CNC[C@H](O)[C@@H](O)[C@H](O)[C@H](O)CO` is “inactive”; for `CC1=CC[C@H]2C[C@@H]1C2(C)C` it is “inactive”. Same read-out and setting: the entry for `CCCCC(CC)COC(C)=O` (stereo not given) is “inactive”; for `NC(=O)/N=N/C(N)=O` it is “inactive”; for `C=C1CC[C@H](O)CC1=C/C=C1\CCC[C@]2(C)[C@@H]([C@H](C)/C=C/[C@H](C)C(C)C)CC[C@@H]12` it is 13.3 µM (active) and 13.6 µM (active) and 27.3 µM (active). Same read-out and setting: the entry for `CC(=O)CCc1ccccc1` is “inactive”; for `NS(=O)(=O)c1cc2c(cc1Cl)NC=NS2(=O)=O` it is “inactive”. For `CCc1ccc(O)cc1`, the Potency entry was “inactive”. With `COCC(C)O` (stereo not given), the Potency entry is “inactive”.

With `Cc1cc(O)cc(C)c1Cl`, the Potency result is “inactive”. The same measure, in the same setting: the entry for `CCCCCCCCCCCCN` is “inactive and 19.3 µM (active)”; for `CCCCCCCCC` it is “inactive”. On to `OC1CCCC1`, for which the Potency result was “inactive”. Still for that read-out and setting: the entry for `CCC(C)C=O` (stereo not given) is “inactive”; for `C=C(C#N)C(=O)OCC` it is “inactive and 24.3 µM (active)”.
